Source: PubChem BioAssay (NCATS)
Inconclusive results are not listed. Unmarked numbers belong to inactive results. The source made the active and inactive calls. The call rests on the fitted dose curve; in most records, active means well fitted curve in the direction sought with a large enough effect; inconclusive means small, poorly fitted or top-dose-only effect, or another doubt; inactive means no such curve, though single readings can be large or run the other way.

assay: qHTS for Inhibitors of Ubiquitin-specific Protease USP2a Using CHOP2 as the Reporter: K633 Counterscreen (AID 652168); details: No-enzyme DiUb K48 IQF substrate fluorescence interference, kinetic; series mostly up to 57.5 µM; activity change, negative = inhibition: at the top concentration; further: % of control where 0% means no effect
From the text: Homeostasis of cellular proteins is maintained through a combination of synthesis and degradation. The pathway that accounts for the majority of protein degradation is the ubiquitin-proteasomal pathway. Ubiquitin (Ub) is highly conserved in all cells and the generation of a multi-Ub chain typically targets proteins for degradation by the proteasome. However, ubiquitination is highly reversible and dynamic. Deubiquitination, the reverse process, is catalyzed through the action of enzymes referred to as isopeptidases or deubiquitinating enzymes (DUBs). This group of enzymes is collectively responsible for maintaining adequate pools of free ubiquitin and regulating the ubiquitination status of cellular proteins. The class of DUBs referred to as the ubiquitin-specific proteases (USP) family functions endoproteolytically to cleave Ub chains from a wide range of protein substrates. USP2a deubiquitinates fatty acid synthase (FASN) which has recently been identified as an emerging oncology target. To identify inhibitors of USP2a a cell-free qHTS assay was employed. To determine whether the compounds interacted with the detection system alone, the effect of compounds on the substrate of assay 2.1.3 over time was determined in a 1536-well assay. A compound that modulates the fluorescence over time would be indicative of interference with the detection system. The buffer consisted of 20 mM Tris pH 8, 2 mM beta-mercaptoethanol and 0.05% Chaps, and the assay was run in black solid-bottom Greiner plates. NIH Molecular Libraries Probe Centers Network [MLPCN] NIH Chemical Genomics Center [NCGC] MLSCN Grant: MH079852 PI Name: Benjamin Nicholson, Progenra Inc, Malvern, PA
3 uL of no enzyme in assay buffer was dispensed into a 1536-well plate and then compounds were added through pinning. 1 uL of 100 nM DiUb K48-4IQF subtsrate was added before fluoresence on the ViewLux in kinetic moder (Ex 525/Em 598).

| Structure (SMILES) | activity change, negative = inhibition | outcome |
| --- | --- | --- |
| COc1ccc(S(=O)(=O)Nc2cnccc2C(=O)Nc2nc(-c3ccccc3)cs2)cc1 | -5.51% |  |
| Cc1ccc(S(=O)(=O)Nc2cc(Cl)c(Cl)cc2C(=O)Nc2nc(-c3ccccc3)cs2)cc1 | 12.5% |  |
| Cc1ccc(-c2cc(C(=O)NC3CCCCC3)c3ccccc3n2)cc1C | -12.8% |  |
| Cc1cc(S(=O)(=O)Nc2cnccc2C(=O)Nc2nc(-c3ccccc3)cs2)c(C)o1 | -4.26% |  |
| CCCc1ccc(-c2csc(NC(=O)c3ccncc3NS(=O)(=O)c3ccc(C)cc3)n2)cc1 | -4.15% |  |
| CC(C)(C)NC(=O)N1CCC(C(=O)Nc2ccc([S+](=O)([O-])Nc3nccs3)cc2)CC1 | -0.52% |  |
| O=C(Nc1nc(-c2ccccc2)cs1)c1ccncc1NS(=O)(=O)c1cccc(Cl)c1 | -3.11% |  |
| O=C(Nc1nc(-c2ccccc2)cs1)c1ccncc1NS(=O)(=O)c1ccc(F)cc1F | -6.43% |  |
| Cc1ccc(-c2cc(C(=O)Nc3ccc(S(N)(=O)=O)cc3)c3cccc(C)c3n2)cc1C | -24.3% |  |
| COc1ccccc1S(=O)(=O)Nc1cnccc1C(=O)Nc1nc(-c2ccccc2)cs1 | -13.3% |  |
| Cc1ccc(S(=O)(=O)Nc2cnccc2C(=O)Nc2nc(-c3cccc(F)c3)cs2)cc1 | 4.55% |  |
| Cc1ccc(S(=O)(=O)Nc2cnccc2C(=O)Nc2nc(-c3cccc(Cl)c3)cs2)cc1 | -1.15% |  |
| O=C(Nc1nc(-c2ccccc2)cs1)c1ccncc1NS(=O)(=O)c1ccc(C(F)(F)F)cc1 | -2.24% |  |
| Cc1ccc(S(=O)(=O)Nc2cnccc2C(=O)Nc2nc(-c3ccc(Cl)cc3)cs2)cc1 | -1.03% |  |
| Cc1ccc(S(=O)(=O)Nc2cc([N+](=O)[O-])ccc2C(=O)Nc2nc(-c3ccccc3)cs2)cc1 | -0.48% |  |
| CCN(CC)C(=O)C1CCC(C(=O)Nc2ccc([S+](=O)([O-])Nc3nccs3)cc2)CC1 (stereo not given) | -5.35% |  |
| O=C(Nc1nc(-c2ccccc2)cs1)c1ccncc1NS(=O)(=O)c1ccc(F)cc1Cl | -2.69% |  |
| Cc1ccc(-c2csc(NC(=O)c3ccncc3NS(=O)(=O)c3ccc(C)cc3)n2)cc1 | 1.55% |  |
| COc1ccc(-c2csc(NC(=O)c3ccncc3NS(=O)(=O)c3ccc(C)cc3)n2)cc1 | -2.79% |  |
| O=C(Nc1nc(-c2ccc(F)cc2)cs1)c1ccncc1NS(=O)(=O)c1ccccc1Cl | -5.63% |  |

| Structure (SMILES) | activity change, negative = inhibition | outcome |
| --- | --- | --- |
| Cc1ccc(S(=O)(=O)Nc2cnccc2C(=O)Nc2cccc3ccccc23)cc1 | -11.6% |  |
| O=C(Nc1nc(-c2ccccc2)cs1)c1ccncc1NS(=O)(=O)c1ccc(F)cc1 | -6.54% |  |
| O=S(=O)(Nc1nccs1)c1ccc(Nc2nc(-c3ccc(Cl)c(Cl)c3)cs2)cc1 | -12.2% |  |
| COc1cccc(-c2csc(NC(=O)c3ccncc3NS(=O)(=O)c3ccc(C)cc3)n2)c1 | -2.7% |  |
| O=C(Nc1nc(-c2ccccc2)cs1)c1ccncc1NS(=O)(=O)c1ccc(F)c(F)c1 | -6.57% |  |
| CCc1ccc(S(=O)(=O)Nc2cnccc2C(=O)Nc2nc(-c3ccccc3)cs2)cc1 | -4.55% |  |
| Cc1ccc(S(=O)(=O)Nc2cnccc2C(=O)Nc2ccc3ccccc3c2)cc1 | -0.98% |  |
| Cc1ccc(S(=O)(=O)Nc2cnccc2C(=O)Nc2nc(-c3cccnc3)cs2)cc1 | -6.75% |  |
| CCCOC1CCC(C(=O)Nc2ccc([S+](=O)([O-])Nc3nccs3)cc2)CC1 (stereo not given) | -6.36% |  |
| O=C(Nc1nc(-c2ccccc2)cs1)c1ccncc1NS(=O)(=O)c1ccc2c(c1)CCC2 | -2.46% |  |
| O=C(Nc1nc(-c2ccc(F)cc2)cs1)c1ccncc1NS(=O)(=O)c1ccc(F)cc1 | -3.61% |  |
| O=C(Nc1nc(-c2ccccc2)cs1)c1ccncc1NS(=O)(=O)c1ccccc1 | -5.29% |  |
| O=C(Nc1nc(-c2ccccc2)cs1)c1ccncc1NS(=O)(=O)c1ccccc1F | -3.9% |  |
| Cc1ccc(S(=O)(=O)Nc2cnccc2C(=O)Nc2nc(-c3ccccc3Cl)cs2)cc1 | -2.96% |  |
| Cc1ccc(-c2cc(C(=O)Nc3ccc(S(=O)(=O)O)cc3)c3ccccc3n2)cc1C | -14% |  |
| Cc1ccc(S(=O)(=O)Nc2cnccc2C(=O)Nc2ccc(-c3nn[nH]n3)cc2)cc1 | -1.66% |  |
| Cc1ccccc1S(=O)(=O)Nc1cnccc1C(=O)Nc1nc(-c2ccccc2)cs1 | -4.74% |  |
| Cc1ccc(S(=O)(=O)Nc2cnccc2C(=O)Nc2nc(-c3cc(Br)cs3)cs2)cc1 | -5.78% |  |
| O=S(=O)(Nc1nccs1)c1ccc(Nc2nc(-c3ccc(F)cc3)cs2)cc1 |  | inactive |
| O=C(Nc1nc(-c2ccccc2)cs1)c1ccncc1NS(=O)(=O)c1ccc(-c2ccccc2)cc1 | -29.6% |  |
